Assay results from PubChem BioAssay (EPA / NIEHS).
Results filed as inconclusive are left out. The source made the active and inactive calls. Rule for the calls: active = hit-call score of the fitted dose curve at least 0.9, where 1 is the maximum; inconclusive = response in the unintended direction; inactive = score below 0.9.

Target: human CYP19A1, CYP19A1 (gene 1588) (UniProt P11511)
Experiment: NVS_ADME_hCYP19A1: NovaScreen (NVS) CYP450-related Enzyme Activity (ADME) Assay for human CYP19A1 (AID 2283098);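 for AC50: potency for inhibitors seen as loss of fluorescent enzyme signal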
Outline: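 Biochem, cell-free; recombinant enzyme + specific substrate; fluorescence intensity at 0.5 h post-dose; 10 uM duplicate primary, conc. series for actives; acetonitrile = negative control/baseline; positive and negative controls on every plate.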

human CYP19A1, CYP19A1 (gene 1588), sequence (P11511 whole entry, looked up): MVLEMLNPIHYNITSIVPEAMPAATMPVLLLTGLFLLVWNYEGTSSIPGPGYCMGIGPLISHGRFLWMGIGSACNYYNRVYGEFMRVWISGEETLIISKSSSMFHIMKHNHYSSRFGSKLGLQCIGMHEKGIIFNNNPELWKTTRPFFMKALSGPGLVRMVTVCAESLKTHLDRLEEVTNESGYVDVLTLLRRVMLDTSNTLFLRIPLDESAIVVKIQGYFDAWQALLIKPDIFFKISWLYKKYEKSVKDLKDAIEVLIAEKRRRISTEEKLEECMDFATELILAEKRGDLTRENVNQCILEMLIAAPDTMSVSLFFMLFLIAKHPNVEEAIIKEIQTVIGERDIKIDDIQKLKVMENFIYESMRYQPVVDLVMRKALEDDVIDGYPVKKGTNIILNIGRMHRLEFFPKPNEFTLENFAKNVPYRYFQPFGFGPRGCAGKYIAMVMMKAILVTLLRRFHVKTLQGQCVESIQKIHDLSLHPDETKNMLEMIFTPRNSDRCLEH

Compound | outcome | AC50
c1ccc2cc3c(ccc4ccccc43)cc2c1 | inactive | 
C=C(C)C(=O)OCCC(F)(F)C(F)(F)C(F)(F)C(F)(F)C(F)(F)C(F)(F)F | inactive | 
Cc1cc(CCN2CCN(c3nsc4ccccc34)CC2)cc2c1NC(=O)CC2(C)C | inactive | 
CC[C@H](c1ccc(O)cc1)[C@@H](CC)c1ccc(O)cc1 |  | 1.77 µM (active)

Target: Cytochrome P450 2C19 (Homo sapiens) (UniProt P33261)
Experiment: NVS_ADME_hCYP2C19: NovaScreen (NVS) CYP450-related Enzyme Activity (ADME) Assay for human CYP2C19 (AID 2283113);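 note: potency for inhibition seen as loss of fluorescent signal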
Outline: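 Compounds first screened in duplicate at 10 uM, then confirmed in concentration series. Insect-cell-expressed human CYP2C19 turned over a fluorogenic substrate, and fluorescence was read after 1 h. Inhibition taken as signal loss relative to acetonitrile.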

Compound | AC50
OCCC(F)(F)C(F)(F)C(F)(F)C(F)(F)C(F)(F)C(F)(F)F | 6.15 µM (active)
Cc1cc(CCN2CCN(c3nsc4ccccc34)CC2)cc2c1NC(=O)CC2(C)C | 4.35 µM (active)
CC[C@H](c1ccc(O)cc1)[C@@H](CC)c1ccc(O)cc1 | 5.22 µM (active)
